The entries come from a sample that favours hits as a whole.
SARS PLpro yeast – qHTS of Yeast-based Assay for SARS-CoV PLP | S. cerevisiae expressing SARS-CoV PLpro, growth rescue | Potency, µM (series often up to 32.9 µM), for inactives: at the top dose activity, positive = growth rescue, hits mostly activators | 330,000 tested, 0.19% active | AID 485353, 2010; also: potency is read from the fitted curve at half-maximal effect; 0% is about no effect; nearly all actives have a fitted effect of over 55% in size
LmPK inh – qHTS Assay for Inhibitors of Leishmania Mexicana Pyruvate Kinase (LmPK); Potency, µM (doses to about 57.5 µM), without a hit: top-dose activity change, negative = inhibition, usual class: inhibitors; 290,000 tested, 0.37% active; Q27686; purified LmPK, Kinase-Glo ATP luminescence, 1 h; active = well fitted curve in the direction sought with a large enough effect; inconclusive = small, poorly fitted or top-dose-only effect, or another doubt; inactive = no such curve, though single readings can be large; an effect the other way counts as inactive or inconclusive; also: potency is read from the fitted curve at half-maximal effect; % is scaled to controls: 0 for no effect and ±100 for the full control effect
Target sequence (Q27686 whole entry, looked up): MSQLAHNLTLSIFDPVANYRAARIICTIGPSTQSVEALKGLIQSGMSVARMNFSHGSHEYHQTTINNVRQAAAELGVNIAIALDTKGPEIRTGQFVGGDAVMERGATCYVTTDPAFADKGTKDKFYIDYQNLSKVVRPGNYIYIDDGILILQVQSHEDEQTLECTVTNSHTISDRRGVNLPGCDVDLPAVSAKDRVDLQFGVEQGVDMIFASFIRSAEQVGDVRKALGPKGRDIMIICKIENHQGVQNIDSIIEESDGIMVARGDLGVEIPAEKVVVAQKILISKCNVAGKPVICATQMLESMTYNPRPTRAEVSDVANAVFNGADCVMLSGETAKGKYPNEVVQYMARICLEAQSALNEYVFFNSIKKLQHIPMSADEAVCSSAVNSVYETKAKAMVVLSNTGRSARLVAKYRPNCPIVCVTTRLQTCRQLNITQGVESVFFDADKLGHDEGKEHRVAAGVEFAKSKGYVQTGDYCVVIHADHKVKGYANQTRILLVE
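Kinase-Glo luminescence read after 1 h RT reaction of 0.1 nM LmPK with 0.5 mM PEP and 0.1 mM ADP. Activity scaled between uninhibited and enzyme-free controls.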
NS1 inh – qHTS Assay for Inhibitors of Influenza NS1 Protein Function; Potency, µM (highest dose often 46.1 µM), without a hit: at the top dose activity, positive = more growth; 270,000 tested, 0.4% active; AID 2326, 2010; also: potency is read from the fitted curve at half-maximal effect; actives are rising curves; nearly all actives have a fitted effect of over 50% in size
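In this qHTS, NS1 from influenza A is expressed in budding yeast, where it slows growth. Cells are switched from glucose to 2% galactose medium (pH 6.0, -URA), treated with compound, and growth recovery is read at OD600.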
Shiga toxin inh – A qHTS for Small Molecule Inhibitors of Shiga Toxin. 290,000 tested, 9.2% active. Vero cells, Shiga toxin protein synthesis inhibition reporter. inhibition, % at 38.7 µM. AID 2315, 2010; in the data active = inhibition mostly above about 28%, no sharp cut-off; inactive = mostly below about 43%; also: 0% is about no effect
Cycloheximide cs – Cycloheximide Counterscreen for Small Molecule Inhibitors of Shiga Toxin; 300,000 tested, 12% active; max response, %; cell reporter, cycloheximide protein synthesis inhibition counterscreen; in the data active = max response mostly above about 13%, no sharp cut-off; inactive = mostly below about 14%; also: read at 38.3 µM for the half of the compounds with a filed dose; 0% is about no effect
Tb PYK inh – qHTS of Trypanosoma Brucei Inhibitors. pyruvate kinase (Trypanosoma brucei), Q57TT1. TbPYK enzyme, Kinase-Glo Plus ATP luminescence, 45 min. Potency, µM (top dose mostly 76.8 µM), for inactives: at the top dose activity, negative = inhibition, usual class: inhibitors. 410,000 tested, 0.12% active. AID 624173, 2012; active = well fitted curve in the direction sought with a large enough effect; inconclusive = small, poorly fitted or top-dose-only effect, or another doubt; inactive = no such curve, though single readings can be large; an effect the other way counts as inactive or inconclusive; also: potency is read from the fitted curve at half-maximal effect; % is scaled to controls: 0 for no effect and ±100 for the full control effect; nearly all actives have a fitted effect of over 50% in size
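Activity of T. brucei pyruvate kinase was followed by Kinase-Glo Plus luminescence after the enzyme reacted 45 min at room temperature with 130 uM ADP (final) and substrate. Test compounds were added before ADP at multiple concentrations.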
An asterisk follows results filed as active. Unless noted, calls follow the shape of the full dose curve.

What do the screens show for `CCc1ccc2[nH]c(=O)c(C3C(C#N)=C(N)Oc4c3ccc3cccnc43)cc2c1` (centres undefined)?
SARS PLpro yeast: inconclusive; LmPK inh: 7%; NS1 inh: -76%; Shiga toxin inh: -4; Cycloheximide cs: -3; Tb PYK inh: 28%

What do the screens show for `COC(=O)C[C@H]1C[C@H]2c3cc(NC(=O)Cc4ccncc4)ccc3O[C@H]2[C@@H](CO)O1`?
Tb PYK inh: 8%

Results for CN1CCN(c2ccc(NC(=O)CSc3nnnn3-c3ccccc3Cl)cc2)CC1 ?
SARS PLpro yeast: -1%; LmPK inh: 0%; NS1 inh: 8%; Shiga toxin inh: -4; Cycloheximide cs: -1; Tb PYK inh: 4%

What do the screens show for `CCn1nc(C)cc1C(=O)OCC(=O)c1ccc(Cl)cc1`?
SARS PLpro yeast: -2%; LmPK inh: -2%; NS1 inh: -6%; Shiga toxin inh: -9; Cycloheximide cs: 1; Tb PYK inh: -1%

Results for COC(=O)c1cc[n+](CC(=O)c2ccccc2)cc1 ?
SARS PLpro yeast: 2%; LmPK inh: -3%; NS1 inh: 15%; Shiga toxin inh: 24; Cycloheximide cs: 26*; Tb PYK inh: -6%

How did O=C(NCCCCc1ccccc1)Nc1cccc(F)c1 do in these assays?
SARS PLpro yeast: -14%; LmPK inh: -1%; NS1 inh: -96%; Shiga toxin inh: 48*; Cycloheximide cs: 47*; Tb PYK inh: 2%

What do the screens show for `CC12Cc3cnoc3C=C1CCC1C2CCC2(C)C1CCC2(C)O` (centres undefined)?
Tb PYK inh: -2%

What do the screens show for `Cc1[nH]c(=O)c(C#N)cc1-c1csc(-c2ccccc2)n1`?
SARS PLpro yeast: -1%; LmPK inh: -6%; NS1 inh: 1%; Shiga toxin inh: -8; Cycloheximide cs: -3; Tb PYK inh: -15%

How did Cc1ccc(NC(=O)N2C(=O)C3(OCCO3)c3ccccc32)cc1 do in these assays?
SARS PLpro yeast: -7%; LmPK inh: 0%; NS1 inh: -5%; Shiga toxin inh: 93*; Cycloheximide cs: 43*; Tb PYK inh: -2%

What do the screens show for `Cc1cc(C(=O)CNCc2ccco2)c(C)n1-c1ccc(F)cc1`?
SARS PLpro yeast: -9%; LmPK inh: 0%; NS1 inh: 2%; Shiga toxin inh: 74*; Cycloheximide cs: 38*; Tb PYK inh: 9%

Results for CCc1ccc2c(c1)C1(NN=C(c3cccc4ccccc34)S1)C(=O)N2 (centres undefined) ?
SARS PLpro yeast: -5%; LmPK inh: 3%; NS1 inh: inconclusive; Shiga toxin inh: 48*; Cycloheximide cs: 16

Results for COc1ccc(C(=O)c2cnc(C(C)C)n2C)cc1 ?
SARS PLpro yeast: 1%; LmPK inh: 3%; NS1 inh: 2%; Shiga toxin inh: 82*; Cycloheximide cs: 16*; Tb PYK inh: 3%

How did CCN1CCN(C(=O)c2cc3cc4cc(OC)ccc4nc3s2)CC1 do in these assays?
SARS PLpro yeast: 3%; LmPK inh: -16%; NS1 inh: -7%; Shiga toxin inh: 25*; Cycloheximide cs: 12*; Tb PYK inh: -4%

How did Cc1ccc(SCc2ccc(C(=O)N3CCCC3)cc2)cc1 do in these assays?
SARS PLpro yeast: -1%; LmPK inh: -9%; NS1 inh: -33%; Shiga toxin inh: 96*; Cycloheximide cs: 39*; Tb PYK inh: -18%

What do the screens show for `CCN(CC)S(=O)(=O)c1cccc(C(=O)OCC(=O)NCCN2C(=O)CSC2=O)c1`?
SARS PLpro yeast: -3%; Tb PYK inh: -5%

How did O=C(CCc1ccccc1)NC(=S)Nc1ccccc1Br do in these assays?
SARS PLpro yeast: -1%; LmPK inh: 3%; NS1 inh: 3%; Shiga toxin inh: 52*; Cycloheximide cs: 13; Tb PYK inh: -2%

Results for CN(Cc1ccccc1)C(=O)[C@@H]1CCCN1S(=O)(=O)c1ccc(Cl)cc1 ?
SARS PLpro yeast: -1%; LmPK inh: -1%; NS1 inh: 15%; Shiga toxin inh: -6; Cycloheximide cs: 8; Tb PYK inh: 0%

How did COc1cc(C(O)C(=O)O)ccc1O (centres undefined) do in these assays?
NS1 inh: -10%; Tb PYK inh: -2%

How did CCN(CC)c1ccc(C(=O)N2CCC(c3c[nH]c4ccccc34)(c3c[nH]c4ccccc34)CC2)cc1 do in these assays?
Tb PYK inh: -2%

Results for Clc1ccc2nc(-c3ccc(Br)s3)cn2c1 ?
SARS PLpro yeast: -17%; LmPK inh: inconclusive; NS1 inh: -23%; Shiga toxin inh: 41*; Cycloheximide cs: 22*; Tb PYK inh: -6%

How did O=C1c2ccccc2C(=O)N1CCCc1c[nH]c2ccccc12 do in these assays?
SARS PLpro yeast: -8%; LmPK inh: 1%; NS1 inh: 0%; Shiga toxin inh: 21; Cycloheximide cs: 17*; Tb PYK inh: -6%

Results for Cc1ccc(Cl)cc1NC(=S)N1CCC(c2ccccc2)C1 (centres undefined) ?
SARS PLpro yeast: -2%; LmPK inh: 1%; NS1 inh: 7%; Shiga toxin inh: 27; Cycloheximide cs: 26*; Tb PYK inh: -2%

How did CCC1(O)CC2CN(CCc3c([nH]c4ccccc34)[C@@](C(=O)OC)(c3cc4c(cc3OC)N(C=O)[C@H]3[C@](O)(C(=O)OC)[C@H](OC(C)=O)[C@]5(CC)C=CCN6CC[C@]43[C@@H]65)C2)C1 (some centres undefined) do in these assays?
Tb PYK inh: -7%

How did CC1=C(C)C(=O)C(C(CCCCCC(=O)O)c2ccccc2)=C(C)C1=O (centres undefined) do in these assays?
Tb PYK inh: -4%

What do the screens show for `O=C(NCCc1ccc(Cl)cc1)c1ccc2nccnc2c1`?
SARS PLpro yeast: 6%; LmPK inh: -1%; NS1 inh: -15%; Shiga toxin inh: 67*; Cycloheximide cs: 52*; Tb PYK inh: 2%

What do the screens show for `O=C(Nc1ccc2c(c1)OCO2)OCc1ccccc1`?
SARS PLpro yeast: -3%; LmPK inh: -9%; NS1 inh: -60%; Shiga toxin inh: 81*; Cycloheximide cs: 25*; Tb PYK inh: -7%

Results for COc1ccc2oc(-c3ccc(C)c(NC(=O)c4ccc(N5CCOCC5)c([N+](=O)[O-])c4)c3)nc2c1 ?
SARS PLpro yeast: 3%; LmPK inh: 7%; NS1 inh: 10%; Shiga toxin inh: 134*; Cycloheximide cs: 59*; Tb PYK inh: -2%

Results for C(=N\Nc1nc2ccccc2[nH]1)/c1ccccc1 ?
SARS PLpro yeast: -1%; LmPK inh: -16%; NS1 inh: -2%; Shiga toxin inh: 76*; Cycloheximide cs: 49*; Tb PYK inh: -6%

Results for COc1ccc(C(O)c2nccn2C)cc1 (centres undefined) ?
SARS PLpro yeast: 1%; LmPK inh: 3%; NS1 inh: -3%; Shiga toxin inh: -17; Cycloheximide cs: -2; Tb PYK inh: 2%

Results for Cc1cc(C)n(C(=O)CNc2ccc(C)c(C)c2)n1 ?
SARS PLpro yeast: 2%; LmPK inh: -15%; NS1 inh: 20%; Shiga toxin inh: 29; Cycloheximide cs: 32*; Tb PYK inh: 0%
